Where “and” joins values, the source holds several entries; their conditions need not be identical. Equal values may be shown once. The whole screen tested about 310,000 compounds, of which about 11,000 (3.5%) were called active. Roughly 4% stayed inconclusive and do not appear here. The sample holds actives, similar compounds and a random draw of the others, so the mix is not that of the screen. A number with no mark means an inactive call. Calls follow the shape of the dose curve; as a rule, active = well fitted inhibition curve with a large enough effect; inconclusive = small, poorly fitted or top-dose-only effect, or another doubt; inactive = no such curve, though single readings can be large or run the other way.
Potency is read from the fitted curve at half-maximal effect.

In the assay the target is 4'-phosphopantetheinyl transferase ffp (Bacillus subtilis) (UniProt Q9F4F7). As to the kind of experiment: qHTS Assay for Inhibitors of Bacillus subtilis Sfp phosphopantetheinyl transferase (PPTase).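 Also: the enzyme is Sfp with the accession as filed and its product quenches rhodamine fluorescence.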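 As to largest response in the series, negative = inhibition: 0% = enzyme reaction without inhibitor and -100% = no enzyme wells.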 The settings on record: Biochemical Sfp PPTase activity. In outline: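 Step 1, compound plus 15 nM Sfp-PPTase, 15 min, room temperature. Step 2, add rhodamine-CoA (5 uM) and BHQ-2-YbbR (12.5 uM). Step 3, read 525/598 nm fluorescence at 0 and 30 min.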
As to `COc1cc(CN2CCC(C(N)=O)CC2)ccc1OCc1ccccc1`, the largest response in the series, negative = inhibition was -21.1%. As to `NC(=O)C1CC(=O)N(c2ccc(OCC(=O)NCc3ccccc3)cc2)C1` (configuration not stated), the largest response in the series, negative = inhibition is 23.9%. Turning to `O=C(CSCC(=O)Nc1cccc([N+](=O)[O-])c1)Nc1ccccc1`, the largest response in the series, negative = inhibition is 7.95%.

`O=C(NC(=S)Nc1ccccc1C(=O)O)c1ccc(-c2ccc(Br)cc2)o1`: the Potency is 31.6 µM (active). As for `O=C(CN1CCCCCC1)Nc1c(Cl)cc(Cl)cc1Cl`, the largest response in the series, negative = inhibition is 6.16%. As to `CC1(C(=O)NNC(=S)NCC2CCCO2)CC1(Cl)Cl` (configuration not stated), the largest response in the series, negative = inhibition is 17.2%.

Turning to `CCOc1cc(/C=N/NC(=O)c2cc(-c3ccccc3)nc3ccccc23)ccc1O`, the largest response in the series, negative = inhibition was 10.1%. Turning to `Cc1coc2c(O)cc3c(c12)OC1(N2CCCCC2)C(=O)NCCCC31` (configuration not stated), the Potency was 28.2 µM (active). For `CC(=O)Oc1c2c(c3c(c1CC=C(C)C)O[C@@]14C(=CC5CC1C(C)(C)OC4(C/C=C(\C)C(=O)O)C5=O)C3=O)OC(C)(CCC=C(C)C)C=C2` (some centres not stated), the largest response in the series, negative = inhibition was -62.7%.

As to `CNC(=S)N/N=C/c1ccc(N2CCOCC2)s1`, the Potency is 8.91 µM (active). Turning to `c1ccc(-c2nc(NCc3ccco3)c3ccccc3n2)cc1`, the Potency was 11.2 µM (active). For `CC1CCN(S(=O)(=O)c2ccc3c(ccn3CC(=O)O)c2)CC1`, the largest response in the series, negative = inhibition was 13.3%. `COc1cc(NC(=O)NCC2CCN(Cc3ccc(C)cc3)CC2)cc(OC)c1OC`: the largest response in the series, negative = inhibition was 4.55%. Still for that read-out and setting: the result for `C=C1C(=O)C23C(O)C1CCC2[C@]12COC3(O)C(O)C1C(C)(C)CC[C@H]2O` (some centres not stated) reads -81.1%; that for `OCCC(O)CO` (configuration not stated), -2.96% and -0.468% and 9.51%; that for `CC1Cc2cc(/C(O)=C3\C(=O)C(=O)N(Cc4cccnc4)C3c3ccccc3F)ccc2O1` (configuration not stated), 11.3%. Still for that read-out and setting: the result for `CC(C)c1ccc(NC(=O)Cn2ncc3ccccc32)cc1` reads 13.4%. `CCN(CC(=O)N1CCCC1)S(=O)(=O)c1ccc(F)cc1`: the largest response in the series, negative = inhibition was 4.81%. `CN(CCC(=O)Nc1cc(S(=O)(=O)N(C)C)ccc1Cl)CC(=O)Nc1ccc(F)cc1`: the largest response in the series, negative = inhibition was 13.5%. With `O=C(Nc1cc(-c2nc3ncccc3o2)ccc1Cl)c1ccco1`, the largest response in the series, negative = inhibition is 0.0878%.

As for `CC(Nc1nc(C(F)(F)F)nc2ccccc12)c1cccs1` (configuration not stated), the largest response in the series, negative = inhibition was 2.55%. Regarding `Cc1cccc(OCc2ccc(C(=O)Nc3ccc(F)cc3)cc2)c1`, the largest response in the series, negative = inhibition is 10.4%. Same read-out and setting: the result for `COc1ccc(C(=O)NC2CCN(C(=O)Nc3ccc(F)cc3)CC2)cc1` reads -6.23%. As for `COc1ccccc1N1CCN(S(=O)(=O)c2ccc3c(c2)NC(=O)CS3)CC1`, the largest response in the series, negative = inhibition is 7.23%. For the compound `Cc1nc([N+](=O)[O-])cn1CC(=O)Nc1ccc(Cl)cc1`, the largest response in the series, negative = inhibition was 16.2%. On to `CCOc1ccccc1NC(=O)Cn1ncc2ccc([N+](=O)[O-])cc21`, for which the largest response in the series, negative = inhibition was -5.95%. As to `Cc1nnc(NC(=O)/C=C/c2ccco2)s1`, the Potency is 11.2 µM (active). `CN(C)c1nc(=Nc2cccc(Cl)c2)ss1`: the Potency is 10 µM (active). As for `Cc1ccc(-c2ccc(/C=N/NC(=O)CN3CCOCC3)o2)cc1[N+](=O)[O-]`, the Potency was 50.1 µM (active). For `CC(C)[C@@H](OCc1ccccc1)[C@H](C)/C=N\OC[C@@H](C)[C@H](OCc1ccccc1)C(C)C`, the largest response in the series, negative = inhibition was 6.88%. `CCCCN(CC)C(=O)C1CCCN(S(=O)(=O)c2cccc3nsnc23)C1` (configuration not stated): the largest response in the series, negative = inhibition is 17.1%.

On to `CC(C)(C)C(=O)CSc1nc2ccccc2o1`, for which the largest response in the series, negative = inhibition was 7.38%. Same read-out and setting: the result for `Nc1cc(N2CCCCCC2)c2nonc2c1[N+](=O)[O-]` reads 12.7%; that for `CN(C(=O)COC(=O)CNC(=O)C12CC3CC(CC(C3)C1)C2)c1ccccc1`, 0.528%. `Cc1cc(=O)oc2c1ccc1ccccc12`: the largest response in the series, negative = inhibition is 3.98%. As for `CSc1nnc(SCc2nc3sc(C(=O)O)c(C)c3c(=O)[nH]2)s1`, the Potency is 12.6 µM (active). In the case of `C/C(=N/NC(=O)CSc1ccccn1)c1ccc([N+](=O)[O-])cc1`, the largest response in the series, negative = inhibition was 0.345%.

As to `O=C1OC(/C=C/c2ccccc2)=NC/1=C/c1ccco1`, the largest response in the series, negative = inhibition is 12.2%. In the case of `COc1ccc2cc1Oc1ccc(cc1)C[C@H]1c3cc(c(OC)cc3CCN1C)Oc1c(O)c(OC)cc3c1[C@H](C2)N(C)CC3`, the largest response in the series, negative = inhibition is 1.93%. On to `CCN(CC(=O)Nc1ccc(C)c(S(=O)(=O)N(C)C)c1)Cc1ccccc1`, for which the largest response in the series, negative = inhibition is -18.4%.

Take `CCCn1c(CCNc2nc(-c3ccc(OC)cc3)cs2)nc2ccccc21`: the largest response in the series, negative = inhibition is -0.532%. `COc1ccc(C(=O)NC2CC2)cc1OC1CCN(C/C=C/c2ccccc2)CC1`: the largest response in the series, negative = inhibition is 8.51%. For the compound `O=C(NC1CCCC1)C(c1ccco1)N(C(=O)c1ccco1)c1ccc(F)cc1` (configuration not stated), the largest response in the series, negative = inhibition is 20.8%. For the compound `CN1CCN(CCCCOc2cccc3ccccc23)CC1`, the largest response in the series, negative = inhibition was 4.87%. Consider `COCc1c(C(=O)N/N=C/C2CC=CCC2)nnn1-c1nonc1N` (configuration not stated), for which the largest response in the series, negative = inhibition was -0.608%. Consider `CCOC(=O)C1=C(c2ccccc2)NC(=O)NC1c1cc(OCC)c(O)c([N+](=O)[O-])c1` (configuration not stated), for which the largest response in the series, negative = inhibition was 10.9%.

As to `Cc1ccc(Cc2nc(-c3cccc(C)c3)no2)cc1`, the largest response in the series, negative = inhibition was 12.9%.
